Reference: PubChem BioAssay (NCI)
This is part of a sample that, as a whole, favours compounds with a hit. Of some 83,000 tested, about 20% had one in any assay.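 Interpretation: 100, growth as untreated; towards 0, rising growth inhibition; 0, no net growth; 0 to -100, cell death. Compounds scoring below 10 were considered active.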 The source made the active and inactive calls.

These compounds were tested on MDA-MB-468 breast (assay: NCI-60 one-dose screen, 48 h (100 = growth as untreated, 0 = no growth, -100 = all killed)). Conditions: 10 µM unless noted.

Question: Which growth does the source give for `O=C(/C=C/c1ccc(Cl)cc1)c1ccc(Cl)cc1` here?
Answer: 88.3% (inactive)

Question: For `CN1C(=O)/C(=C/C=C/c2ccco2)SC1=S`, which growth is on record?
Answer: 5.83% (active)

Question: `CN1CCc2c(sc3ncnc(N/N=C/c4ccc(Cl)c(Cl)c4)c23)C1` was tested. Which growth did it give?
Answer: -26.6% (active)

Question: How did the growth turn out when `COc1ccc2c(c1)c(-c1noc(C(=O)c3cn(C)c4ncc(Br)cc34)n1)cn2C` was run?
Answer: 76.1% (inactive)

Question: With `CCCc1cc2cc(-n3nc(CC)c4c3CC(C)(C)CC4=O)cc(NC3CCC(O)CC3)c2c(=O)[nH]1` (stereo unspecified) as the compound, how does the growth read?
Answer: -22.7% (active)

Question: `CC(C)c1cc(N=O)cc(C(C)C)c1O` was tested. Which growth did it give?
Answer: 81.8% (inactive)

Question: How did the growth turn out when `CC(C)(C)c1ccc(C2CC(=O)C3=C(C2)Nc2ccccc2N(C(=O)c2ccccc2Cl)C3c2ccc(F)cc2)cc1` (stereo unspecified) was run?
Answer: -20.1% (active)

Question: For `C=CC(=O)N[C@H](/C=C/C(=O)OCC)Cc1ccc(-c2cc(Cl)cc(Cl)c2)cc1`, which growth is on record?
Answer: 88% (inactive)

Question: `CCCCCN1C=C/C(=C\C(=O)N2CCCc3ccccc32)c2ccccc21` was tested. Which growth did it give?
Answer: 40% (inactive)

Question: With `C=C(C)[C@@H]1CC[C@]2(C)[C@H](CC=C3[C@@H]4CC(C)(C)CC[C@]4(C(=O)NCC#CCN4CCN(C)CC4)CC[C@]32C)[C@@]1(C)CCC#N` as the compound, how does the growth read?
Answer: 47.9% (inactive)

Question: With `COc1cc(OC)c2sc(-c3ccc(-n4cncc4-c4ccc(OC)c(N)c4)cc3)nc2c1` as the compound, how does the growth read?
Answer: 80.6% (inactive)

Question: Which growth does the source give for `CC(C)NCC(O)COc1ccc(CCOCC2CC2)cc1` (stereo unspecified) here?
Answer: 103% (inactive)

Question: With `OCC12CCCC(CO)(COC1)C2O` (stereo unspecified) as the compound, how does the growth read?
Answer: 109% (inactive)

Question: For `CCC(C)[C@H](NC(C)=O)C(=O)N[C@@H](CCCNC(=N)N)C(=O)N[C@@H](CCCCN)C(=O)N[C@@H](CC1CCC(O)CC1)C(=O)NC(C(=O)N[C@@H](CCSC)C(=O)N[C@@H](CCCNC(=N)N)C(=O)N[C@@]1(C)CCC/C=C\CCC[C@@](C)(C(=O)NC(C(=O)N[C@@H](CCC(=O)O)C(=O)N[C@@H](CC(C)C)C(=O)N[C@H](C(=O)N[C@@H](CCC(=O)O)C(N)=O)C(C)C)[C@@H](C)O)NC(=O)[C@H](CCC(N)=O)NC(=O)[C@H](CC(C)C)NC(=O)[C@H](CC(C)C)NC1=O)[C@@H](C)O` (stereo partly specified), which growth is on record?
Answer: 99.7% (inactive)

Question: With `O=C(CCl)Nc1cc(O)c2c(c1)C(=O)c1cccc(O)c1C2=O` as the compound, how does the growth read?
Answer: -55.1% (active)

Question: Which growth does the source give for `CS(=O)(=O)c1ccc(-c2[nH]c3ccc(F)cc3c2/C=N/NC(N)=S)cc1` here?
Answer: 8.01% (active)

Question: Which growth does the source give for `Nc1nc2c(c3ncccc13)C(c1cccc(Cl)c1)Cc1ncccc1-2` (stereo unspecified) here?
Answer: 26.6% (inactive)

Question: `COC(=O)c1ccc2c(c1)c1c(C)c3ccncc3c(C)c1n2C` was tested. Which growth did it give?
Answer: 39.5% (inactive)

Question: `O=C(Nc1ccc(Oc2ccc(Nc3nc4ccccc4s3)cc2)cc1)Nc1ccc(Cl)c(C(F)(F)F)c1` was tested. Which growth did it give?
Answer: 4.56% (active)

Question: For `CCN(CC)CCC(CNc1c(C)cnc2cc(Cl)ccc12)c1ccc(Cl)c(Cl)c1` (stereo unspecified), which growth is on record?
Answer: 18.5% (inactive)

Question: For `CC1(C)CC2(C)OC2C2(C1)N=NC(=Nc1ccccc1)O2` (stereo unspecified), which growth is on record?
Answer: -15.6% (active)

Question: With `CCCCc1oc2ccccc2c1C(=O)c1cc(I)c(OCCN(CC)CC)c(I)c1` as the compound, how does the growth read?
Answer: -87.4% (active)

Question: For `COc1ccc(/C=C2\Oc3cc(OCCCCCN4CCCCC4)ccc3C2=O)cc1OC`, which growth is on record?
Answer: 57.6% (inactive)

Question: With `COc1ccc([C@H]2[C@H](O)C(=O)N2c2cc(OC)c(OC)c(OC)c2)cc1` as the compound, how does the growth read?
Answer: 8.33% (active)

Question: `O=C1Nc2c(ccc(Cl)c2Cl)/C1=C\c1ccc(C(F)(F)F)cc1` was tested. Which growth did it give?
Answer: 92.8% (inactive)

Question: `Fc1cnccc1C1CC(c2ccc(N3CCNCC3)cc2)=NN1` (stereo unspecified) was tested. Which growth did it give?
Answer: 114% (inactive)

Question: How did the growth turn out when `OCCS` was run?
Answer: 100% (inactive)

Question: How did the growth turn out when `Cc1ccccc1N1C(c2ccccc2)=NNC12C=CC(=O)C=C2Cl` (stereo unspecified) was run?
Answer: 109% (inactive)

Question: For `COc1ccc(/C=N/NC(=O)c2c(N)nn(C)c2Nc2ccccc2)cc1Oc1ccccc1`, which growth is on record?
Answer: 66.6% (inactive)

Question: How did the growth turn out when `C/C(=N\O)C(=O)NCCCCCC(=O)Nc1ccccc1` was run?
Answer: 114% (inactive)

Question: `O=C1c2c(c3c4cccnc4[nH]c3c3ccc4ccccc4c23)C(=O)N1CCN1CCCCC1` was tested. Which growth did it give?
Answer: 29.4% (inactive)

Question: `c1nc2ccc(-c3cc4ccc5[nH]ncc5c4c4c3CCCC4)cc2[nH]1` was tested. Which growth did it give?
Answer: 17.1% (inactive)

Question: How did the growth turn out when `c1ccc(-c2ccc3ccccc3c2)cc1` was run?
Answer: 91.8% (inactive)

Question: `Cc1oc(-c2ccc(Cl)cc2)nc1C1=NN(C(=O)c2ccncc2)C(c2ccccc2)C1` (stereo unspecified) was tested. Which growth did it give?
Answer: 108% (inactive)

Question: With `COc1cc(OC)c2c(c1Cl)O[C@]1(C2=O)C(OCc2ccccc2)=CC(=O)C[C@H]1C` as the compound, how does the growth read?
Answer: -4.52% (active)

Question: How did the growth turn out when `CCOC(=O)c1c(NC(=O)c2ccc(C(C)(C)C)cc2)sc2cc(O)ccc12` was run?
Answer: 87.9% (inactive)
